Results from PubChem BioAssay (NCI).
The panel holds about 79,000 compounds, 15% with a hit somewhere; the sample as a whole holds those more often. Active and inactive are the calls of the source. Cut-off read from the data, not from the text of the source: active = growth inhibition above about 70%; inactive = the rest.

Legend:
[1] = NCI Yeast Anticancer Drug Screen. Data for the rad50 strain (AID 155);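 note: 0% = growth of vehicle-only cultures of the same strain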; details: S. cerevisiae rad50 strain growth inhibition; at 50.0 µM; stronger effect = higher value
Method in brief: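 Readout: growth inhibition relative to vehicle-treated cultures. Compound exposure was carried out in a genetically defined yeast strain deficient in DNA damage repair.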

[2] = NCI Yeast Anticancer Drug Screen. Data for the mec2-1 strain (AID 157); details: S. cerevisiae mec2-1 strain, at 50.0 µM, stronger effect = higher value
Method in brief: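 Using mec2-1 yeast: add compound, measure growth, express inhibition versus vehicle-treated cultures.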

[3] = NCI Yeast Anticancer Drug Screen. Data for the sgs1 mgt1 strain (AID 161);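 note: 0% = growth of cultures given vehicle only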; details: S. cerevisiae sgs1 mgt1 strain, at 50.0 µM, stronger effect = higher value
Method in brief: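 Yeast cells carrying a defined DNA-repair defect were exposed to test compounds. Growth inhibition was measured relative to vehicle-treated controls.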

[4] = NCI Yeast Anticancer Drug Screen. Data for the cln2 rad14 strain (AID 165);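 note: 0% = growth equal to vehicle treated cultures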; details: S. cerevisiae cln2 rad14 strain, at 50.0 µM, stronger effect = higher value
Method in brief: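 Yeast strain cln2 rad14, bearing defects in cell cycle control and DNA repair, serves as the test system; values reflect growth inhibition compared with vehicle.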

[5] = NCI Yeast Anticancer Drug Screen. Data for the bub3 strain (AID 167); details: S. cerevisiae bub3 mutant strain, at 50.0 µM, stronger effect = higher value
Method in brief: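 Readout: yeast growth inhibition, expressed relative to vehicle-only wells. The test organism is a mutant strain from a panel with lesions in DNA repair or checkpoint genes.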

[6] = NCI Yeast Anticancer Drug Screen. Data for the mlh1 rad18 strain (AID 175); details: S. cerevisiae mlh1 rad18 strain growth inhibition; at 50.0 µM; stronger effect = higher value
Method in brief: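 Steps: expose repair-defective yeast to compound; measure growth; express inhibition against vehicle-treated controls.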

Measured: growth inhibition

COc1cc(/C=C2\CCC(CN(C)C)C2=O)ccc1OC(=O)c1ccccc1 (centres undefined)
active: [1] 86.6% | [2] 91.1% | [3] 86% | [4] 89.1% | [5] 85.2% | [6] 89.7%

[CH3][Ga]([CH3])[O]c1ccccc1C=O
inactive: [1] -3.6% | [2] -17.6% | [3] -10.8% | [4] -80.7% | [5] -30.3% | [6] -21.4%

COc1ccc(C(C#N)N2CCCN(C(C#N)c3ccc(OC)cc3)C2c2ccccc2)cc1 (centres undefined)
inactive: [1] -2.1% | [2] 2.95% | [3] -9.05% | [4] -0.2% | [5] -0.1% | [6] 7.1%

CCN(CC)CCC1CCNCC1
inactive: [1] 0.5% | [2] -25.2% | [3] -1.8% | [4] 15.8% | [5] -3.9% | [6] 5.75%

CC(C)CNc1ncnc2c1ncn2C
inactive: [1] -2.2% | [2] -4.85% | [3] -4% | [4] -18.9% | [5] 1.1% | [6] -0.25%

CC(C)=CCCC(C)C1CCC2C3CC=C4CC(O)CCC4(C)C3CCC12C (centres undefined)
active: [6] 72.3%
inactive: [1] 34.5% | [2] 45% | [3] 48.2% | [4] 34.4% | [5] 12.9%

CCCC1(O)c2ccccc2-c2ccccc21
inactive: [1] 12.1% | [2] 17.9% | [3] -5.6% | [4] 14.9% | [5] 26.4% | [6] 17%

Cc1cc(C23OC4COC(C)(C)OC4C2OC(C)(C)O3)nc2ccccc12 (centres undefined)
inactive: [1] -1.35% | [2] 13.6% | [3] 18.6% | [4] -22.1% | [5] 13.1% | [6] 23.6%

CC(NC(=O)C(C)(C)C)c1ccc2c(c1)OCCO2 (centres undefined)
inactive: [1] -4.45% | [2] -11.3% | [3] 6.6% | [4] -3.7% | [5] 4.3% | [6] 2.85%

CC(=O)CC(=O)Nc1ccc(C(=O)O)c(O)c1
inactive: [1] -14.2% | [2] -18.9% | [3] 8.4% | [4] -1.45% | [5] 32.1% | [6] -1%

CCCCCC(N)=O
inactive: [1] 16.6% | [2] -7.05% | [3] 4.25% | [4] 15.2% | [5] 14.8% | [6] 31.8%

Cc1cc(C)c(C(=O)/C(O)=C/c2ccccc2)c(C)c1
inactive: [1] -13.7% | [2] -7.7% | [3] 1.2% | [4] 9.95% | [5] -45.5% | [6] -14.2%

CC(C#N)Nc1ccc(Oc2ccc(C(C)(C)c3ccc(Oc4ccc(NC(C)C#N)cc4)cc3)cc2)cc1 (centres undefined)
inactive: [1] 6.25% | [2] -2.6% | [3] -8.3% | [4] 7.1% | [5] -23.6% | [6] -40.1%

Nc1c(Br)cc(Br)c2c1CCC2
inactive: [1] 10.6% | [2] 5.9% | [3] 10.6% | [4] 1.4% | [5] 8.8% | [6] 15.8%

O=C1CN(CCCO)CC(=O)N2Cc3ccccc3CN12
inactive: [1] -8.95% | [2] 4.55% | [3] -18.7% | [4] -10% | [5] -6.85% | [6] -11.3%

CCOCCOC(=O)Nc1ccc(C)c(NC(=O)OCCOCC)c1
inactive: [1] -0.55% | [2] -18.8% | [3] 8.65% | [4] 4.45% | [5] 5.35% | [6] -4.8%

Nc1c(Br)cc2c([nH]c(=O)c3cc(Br)ccc32)c1Br
inactive: [1] 47.1% | [2] 32.2% | [3] 27.1% | [4] 27.8% | [5] 8.75% | [6] 32.1%

COc1ccc(COC(=O)Nc2ccc([N+](=O)[O-])cc2)cc1
inactive: [1] -38.2% | [2] -3.6% | [3] -28.1% | [4] -5.3% | [5] -18.5% | [6] -12.2%

COc1ccc(CCNC(=S)NCCc2ccc(OC)c(OC)c2)cc1OC
inactive: [1] -17.1% | [2] -17.1% | [3] 2.1% | [4] 20.2% | [5] 34.5% | [6] -1.4%

CN1CCN(Cc2oc(CO)cc(=O)c2O)CC1
inactive: [1] -3.8% | [2] -22.9% | [3] 5.2% | [4] 12.2% | [5] 16.8% | [6] -7.65%

COC(=O)c1cc(=O)c2scc(C)[n+]2[nH]1
inactive: [1] -5.4% | [2] -10.8% | [3] 18.9% | [4] 9.55% | [5] -3.05% | [6] -5.3%

O=[N+]([O-])c1ccc(N=N/C(Cc2ccccc2)=N\Nc2ccccc2)cc1
inactive: [1] 31.4% | [2] 12.9% | [3] -0.2% | [4] 22.6% | [5] -10.4% | [6] 4.65%

COCCN(C(=O)c1ccccc1)C1CCC2(SCCS2)c2[nH]c3ccccc3c21 (centres undefined)
inactive: [1] 16.1% | [2] 14.6% | [3] 3.75% | [4] -35.2% | [5] -1.75% | [6] 41%

NC(=O)c1[nH]nc(C2OC(CO)C(O)C2O)c1O (centres undefined)
inactive: [1] 8% | [2] -27.2% | [3] 7.35% | [4] -0.05% | [5] -22.9% | [6] 8.75%

O=C(O)CSSCC(=O)O
inactive: [1] -0.15% | [2] -16.6% | [3] -18.8% | [4] 23.1% | [5] -10.2% | [6] -24.5%

S=C1SC(=Nc2ccccc2)C(=Nc2ccccc2)N1c1ccc2ccccc2c1
inactive: [1] 8.2% | [2] 8.75% | [3] 28.5% | [4] 12.8% | [5] 27.9% | [6] 24.1%

CCCCCCCCOCCS(=O)(=O)O
inactive: [1] 13.4% | [2] -18.6% | [3] -0.15% | [4] -22.6% | [5] -10.8% | [6] 35.8%

Nc1cc([N+](=O)[O-])ccc1N1C(=O)CCCC1=O
inactive: [1] -15.2% | [2] -4.95% | [3] -10.1% | [4] -5.8% | [5] 5.85% | [6] 12.4%

COc1cc(C(O)CCBr)c(OC)cc1C (centres undefined)
inactive: [1] -23.2% | [2] -19.8% | [3] -20.2% | [4] -0.85% | [5] -1.4% | [6] 19.9%

Cc1cc(C)n(C2=NCCN2)n1
inactive: [1] -26.1% | [2] -33.7% | [3] -14.1% | [4] -33.2% | [5] 4.2% | [6] -17.6%

Cc1ncc(N)nc1C
inactive: [1] -5.25% | [2] -15.8% | [3] -26.5% | [4] -35.5% | [5] -22.6% | [6] -43%

Clc1ccc(C2OCCO2)cc1
inactive: [1] 12.2% | [2] 3.95% | [3] 11.2% | [4] 3.35% | [5] -0.35% | [6] 14.3%

CC(C)CC(Nc1ccc2ccccc2c1)C(N)=O (centres undefined)
inactive: [1] -6.9% | [2] -44.4% | [3] 10.2% | [4] 8.65% | [5] 10.8% | [6] -3.4%

O=C1Nc2cc(F)ccc2C1=O
inactive: [1] 15.5% | [2] 15.1% | [3] 7.95% | [4] 10.7% | [5] 19.6% | [6] 19.4%

CCCC(=O)OC(C)CC(C)C (centres undefined)
inactive: [1] 6% | [2] -13.7% | [3] -12.2% | [4] -10.8% | [5] 2.2% | [6] 1.95%

[O-][n+]1onc2c1/C(=N/O)CCC2
inactive: [1] -17.2% | [2] 4.6% | [3] -14.3% | [4] -2.3% | [5] -4.1% | [6] 11.7%

CC1(C)CNC[C@](C)(OCc2ccccc2)N1
inactive: [1] -24.4% | [2] -29.1% | [3] -11.3% | [4] 11.2% | [5] 10.9% | [6] -4.7%

N#Cc1cccc(N(C(=O)c2ccccc2)c2ccccc2)n1
inactive: [1] 4.35% | [2] 7.9% | [3] -4.5% | [4] 0.1% | [5] 41% | [6] 24.9%

CCN(C(=N)C#N)c1ccccc1
inactive: [1] 29.8% | [2] 13.2% | [3] 10.1% | [4] 24.4% | [5] 29.9% | [6] 27.1%
